Each molecule was assayed against T1, Transcription intermediary factor 1-alpha (Homo sapiens) (UniProt O15164). Conditions: Compound concentration 20.0 uM, Protein concentration 2.0 uM, Result type QC Liability.
T1 sequence (whole entry): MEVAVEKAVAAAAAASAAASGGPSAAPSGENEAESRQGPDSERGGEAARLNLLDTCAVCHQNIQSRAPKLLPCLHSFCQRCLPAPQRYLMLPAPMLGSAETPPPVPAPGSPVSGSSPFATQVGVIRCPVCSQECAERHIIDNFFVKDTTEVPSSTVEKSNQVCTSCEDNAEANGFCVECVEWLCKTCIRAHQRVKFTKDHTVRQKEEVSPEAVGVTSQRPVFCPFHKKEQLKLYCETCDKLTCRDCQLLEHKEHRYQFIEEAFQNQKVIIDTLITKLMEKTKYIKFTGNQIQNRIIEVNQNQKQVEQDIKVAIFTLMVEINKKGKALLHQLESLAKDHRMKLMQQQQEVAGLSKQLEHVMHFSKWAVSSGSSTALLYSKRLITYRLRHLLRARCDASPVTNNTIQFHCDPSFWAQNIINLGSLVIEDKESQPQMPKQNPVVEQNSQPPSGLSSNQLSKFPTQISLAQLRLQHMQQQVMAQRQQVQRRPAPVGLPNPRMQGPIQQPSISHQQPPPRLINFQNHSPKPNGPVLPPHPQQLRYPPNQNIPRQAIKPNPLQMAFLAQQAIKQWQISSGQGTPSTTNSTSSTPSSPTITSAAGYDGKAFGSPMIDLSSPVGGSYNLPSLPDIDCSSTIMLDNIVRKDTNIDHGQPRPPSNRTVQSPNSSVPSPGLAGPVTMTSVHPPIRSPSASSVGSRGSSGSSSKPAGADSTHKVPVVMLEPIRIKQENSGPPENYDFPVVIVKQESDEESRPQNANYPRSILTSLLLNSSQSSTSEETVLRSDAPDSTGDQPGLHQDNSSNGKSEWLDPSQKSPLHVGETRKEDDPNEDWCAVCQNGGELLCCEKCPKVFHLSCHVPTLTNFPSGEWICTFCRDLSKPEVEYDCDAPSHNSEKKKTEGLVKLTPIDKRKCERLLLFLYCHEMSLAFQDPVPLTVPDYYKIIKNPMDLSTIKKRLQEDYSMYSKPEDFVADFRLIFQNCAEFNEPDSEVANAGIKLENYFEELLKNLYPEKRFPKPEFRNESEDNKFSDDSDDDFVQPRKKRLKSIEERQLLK

SMILES	ΔTm [°C]
CC[C@@H](C(=O)OC)n1c(=O)c2ccccc2n(Cc2cn(C)c3cccc(C)c23)c1=O	0.71
COc1c(-c2cn(C3CCC(=O)NC3=O)nn2)csc1C(=O)N1CCCC1 (centres undefined)	-2.25
CC(C)(C)C(=O)NCc1ccc(Cl)c(C(=O)Nc2ncc[nH]2)c1	-0.67
Cc1nc2cccnc2n2c(-c3cc([C@@]4(O)CCCOC4)ccc3Cl)nnc12	0.37

From ChEMBL document CHEMBL5308504, “Tm Shift (DSF) assay results for EUbOPEN Chemogenomics Library” (2023)
